A selection: hits, their analogues and other compounds. The true share with any hit is near 12%.
HP1b binding inh: HP1-beta chromodomain-methylated histone interaction inhibition; AlphaScreen HP1-beta / biotin-H3K9me3 peptide binding; Potency, µM (series often up to 114 µM), usual class: inhibitors; 390,000 compounds, 0.56% hits; AID 540317; further: nearly all actives have a fitted effect of over 70% in size
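Compound inhibition of the preformed complex between 50 nM HP1-beta and 50 nM biotinylated H3K9me3 peptide was read by AlphaScreen. Buffer was PBS pH 7.4 with 0.01% Tween-20. Incubations ran 30 min at room temperature, with 10 ug/mL donor/acceptor beads.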
Sfp PPTase inh: Sfp phosphopantetheinyl transferase inhibition. Q9F4F7. Biochemical Sfp PPTase activity, qHTS. Potency, µM, hits mostly inhibitors. 310,000 compounds, 3.5% hits. AID 1490;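 further: the enzyme is Sfp with the accession as filed and its product quenches rhodamine fluorescence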
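Compounds were incubated with enzyme (final 15 nM) for 15 min at room temperature before substrate addition started the reaction. Fluorescence at 525 nm excitation, 598 nm emission was recorded immediately and after 30 minutes.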
JMJD2A Tudor inh: JMJD2A Tudor domain (human) inhibition | AID 504339 | Potency, µM (top dose mostly 114 µM), hits mostly inhibitors | AlphaScreen JMJD2A-Tudor / H3K4me3 peptide binding | 390,000 compounds, 4.4% hits; further: nearly all actives have a fitted effect of over 50% in size
Target sequence (O75164 whole entry, looked up, the tested form may be a part): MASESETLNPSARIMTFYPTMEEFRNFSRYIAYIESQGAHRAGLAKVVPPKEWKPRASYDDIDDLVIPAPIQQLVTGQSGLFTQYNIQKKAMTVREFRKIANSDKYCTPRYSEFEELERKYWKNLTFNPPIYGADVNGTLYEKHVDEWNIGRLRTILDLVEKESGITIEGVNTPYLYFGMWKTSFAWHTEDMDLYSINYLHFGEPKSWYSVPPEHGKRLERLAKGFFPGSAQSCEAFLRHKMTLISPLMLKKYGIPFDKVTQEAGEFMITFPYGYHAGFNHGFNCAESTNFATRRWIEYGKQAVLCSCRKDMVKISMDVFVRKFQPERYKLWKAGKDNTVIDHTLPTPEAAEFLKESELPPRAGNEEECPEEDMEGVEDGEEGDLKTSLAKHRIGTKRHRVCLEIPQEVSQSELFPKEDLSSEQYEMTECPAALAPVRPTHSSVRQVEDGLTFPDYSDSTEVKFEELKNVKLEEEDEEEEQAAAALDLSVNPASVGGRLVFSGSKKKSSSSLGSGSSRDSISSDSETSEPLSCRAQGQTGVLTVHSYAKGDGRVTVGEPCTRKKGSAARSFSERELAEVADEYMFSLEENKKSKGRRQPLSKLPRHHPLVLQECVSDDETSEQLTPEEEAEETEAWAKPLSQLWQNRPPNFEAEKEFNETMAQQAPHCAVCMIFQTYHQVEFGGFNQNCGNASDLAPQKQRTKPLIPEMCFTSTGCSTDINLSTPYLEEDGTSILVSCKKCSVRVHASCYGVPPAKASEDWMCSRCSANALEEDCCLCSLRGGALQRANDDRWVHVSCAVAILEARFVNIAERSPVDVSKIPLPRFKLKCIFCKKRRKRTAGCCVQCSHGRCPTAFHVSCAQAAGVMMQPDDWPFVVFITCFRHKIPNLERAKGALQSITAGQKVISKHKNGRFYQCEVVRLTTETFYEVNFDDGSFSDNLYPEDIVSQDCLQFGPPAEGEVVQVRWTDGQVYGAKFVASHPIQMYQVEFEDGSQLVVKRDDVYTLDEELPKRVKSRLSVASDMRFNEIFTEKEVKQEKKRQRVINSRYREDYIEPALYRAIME
BAZ2B inh: inhibitors of human BAZ2B bromodomain; AlphaScreen BAZ2B-H3K14Ac peptide displacement; Potency, µM (titrated, usually from 114 µM), hits mostly inhibitors; 360,000 compounds, 4.4% hits; further: nearly all actives have a fitted effect of over 60% in size
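Inhibition is scored as reduced AlphaScreen emission. The BAZ2B/b-H3(5-23)K14Ac complex (50 nM each) in PBS pH 7.4, 0.01% Tween-20 meets compound (up to 110 uM) for 30 min at RT before bead addition.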
G9a inh: blocks human histone lysine methyltransferase G9a. G9a H3K9 monomethylation, AlphaScreen, 2 h. Potency, µM (doses to about 102 µM), most hits filed as inhibitors. 350,000 compounds, 8.8% hits. AID 504332; further: nearly all actives have a fitted effect of over 75% in size
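Chemiluminescent proximity detection of H3K9 monomethylation, read after 10 min bead incubation in the dark. Reaction: 20 nM G9a, 500 nM biotin-H3K9 peptide, 20 uM SAM cofactor, 2 h, room temperature, following 15 min enzyme-compound preincubation.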
Each line names hits and unclear results; the compound was inactive in the other large screens. The call rests on the fitted dose curve; in most records, active means well fitted curve in the direction sought with a large enough effect; inconclusive means small, poorly fitted or top-dose-only effect, or another doubt; inactive means no such curve, though single readings can be large; an effect the other way counts as inactive or inconclusive.

CC(=O)Nc1ccc(S(=O)(=O)NCc2ccc3c(c2)cc(C)n3C)cc1	JMJD2A Tudor inh inconclusive, BAZ2B inh inconclusive, G9a inh 79µM
CCn1c(-c2ccccn2)nc2cc(S(=O)(=O)N(C)C)ccc21	G9a inh 50µM
CCn1c(-c2cc(Br)cc(OC)c2O)nc2cc(S(=O)(=O)N(C)C)ccc21	G9a inh 45µM
Cc1cc(SCC(=O)c2ccc3c(c2)OCO3)nc2ccccc12	Sfp PPTase inh inconclusive, G9a inh inconclusive
Cc1cc(SCC(=O)c2ccccc2)nc(C)n1	G9a inh 50µM
Fc1ccc(F)c(NC(=S)NCCc2ccccc2)c1	none
C=CCn1c(=S)[nH]c2scc(-c3ccc(C)o3)c2c1=O	Sfp PPTase inh 28.2µM, JMJD2A Tudor inh inconclusive, G9a inh 50.1µM
Cn1ccsc1=NC(=O)c1ccc([N+](=O)[O-])o1	HP1b binding inh inconclusive, JMJD2A Tudor inh 56.2µM, G9a inh inconclusive
Fc1ccc(COc2ccccc2C(=S)N2CCCC2)cc1	HP1b binding inh inconclusive, Sfp PPTase inh inconclusive, JMJD2A Tudor inh 79µM, G9a inh 1.8µM
CCCSc1nnc2n(-c3cccc(C)c3)c(=O)c3c4c(sc3n12)CCCC4	none (no result: Sfp PPTase inh)
COc1ccc(S(=O)(=O)c2cc3cc(OC)ccc3oc2=O)cc1	none (no result: Sfp PPTase inh)
COc1cc(CNCCC2CCOC(C)(C)C2)ccc1O (centres undefined)	Sfp PPTase inh inconclusive, G9a inh 50µM
Cc1cc(C)c2c(-n3cccc3)nn(C)c2n1	none
O=c1[nH]c(=O)n(C2CC(O)C(CO)O2)cc1Br (centres undefined)	JMJD2A Tudor inh 79.4µM (no result: Sfp PPTase inh, BAZ2B inh, G9a inh)
COc1ccc(CCC(=O)Nc2cc(Cl)ccc2N2CCN(C)CC2)cc1	none
COc1cc(/C=C2\SC(=S)N(c3cccnc3)C2=O)ccc1O	BAZ2B inh inconclusive
O=C(Nc1ccc(OC(F)(F)F)cc1)c1noc2c1CCCC2	none (no result: Sfp PPTase inh)
CC1=C(c2ccc(Cl)cc2)[N+](=O)C(C)(C)N1[O-]	G9a inh 50.1µM
COc1cccc([C@@H]2Nc3ccc(C(=O)O)cc3[C@@H]3C=CC[C@@H]32)c1OC	G9a inh inconclusive (no result: Sfp PPTase inh)
CC(=O)Nc1ccc(S(=O)(=O)Oc2cccc(/C=C3\SC(N)=NC3=O)c2)cc1	JMJD2A Tudor inh 25.1µM
CCN1C(C)=C(C(=O)OC)C(c2ccccc2)N2C(=O)[C@@]3(C(=O)OC)O[C@@]12C1C(=O)N(c2ccccc2)C(=O)C13 (some centres undefined)	none (no result: HP1b binding inh, JMJD2A Tudor inh, BAZ2B inh, G9a inh)
C=CCN(CC=C)C(=S)NC(=O)/C=C/c1ccc(C)cc1	none
COc1ccccc1-c1cn[nH]c(=S)n1	HP1b binding inh inconclusive, Sfp PPTase inh 44.7µM, JMJD2A Tudor inh 50.1µM, G9a inh inconclusive
CC1=NN(C2=NS(=O)(=O)c3ccccc32)C(C)(O)C1 (centres undefined)	none
COc1ccc(C(=O)NCC(=O)OCC(=O)NCc2cccs2)cc1	none (no result: BAZ2B inh)
CCOC(=O)C1CCN(C(=O)C2CCCN2S(=O)(=O)c2ccc(Cl)cc2)CC1 (centres undefined)	none (no result: G9a inh)
COc1ccccc1N1CCN(C2CCCN(Cc3ccccc3OCCO)C2)CC1 (centres undefined)	G9a inh 79µM
CSc1cnn(Cc2ccccc2)c(=O)c1SCc1ccccc1	Sfp PPTase inh 3.16µM, G9a inh 8.91µM
Cc1ccc(C(OCC(O)CNC(CO)C(O)c2ccc([N+](=O)[O-])cc2)c2ccccc2)cc1 (centres undefined)	HP1b binding inh inconclusive, JMJD2A Tudor inh 40µM, BAZ2B inh 50µM, G9a inh 13µM
Cc1ccc(Cn2c(SCC(C)C)nc3c2c(=O)n(C)c(=O)n3C)cc1	Sfp PPTase inh inconclusive
CCOc1ccc(OCCOCCn2ccnc2)cc1	HP1b binding inh inconclusive, JMJD2A Tudor inh 8.91µM, BAZ2B inh 79.4µM, G9a inh inconclusive
COc1ccc(C2=NOC3(CC(=O)N(c4ccc(F)cc4)C3=O)C2)cc1 (centres undefined)	G9a inh 50.1µM
CC(=O)[C@@H]1[C@@H]2C(=O)N(c3ccc(F)c(Cl)c3)C(=O)[C@@H]2C2c3ccccc3C=CN21 (some centres undefined)	G9a inh 6.31µM (no result: HP1b binding inh, JMJD2A Tudor inh)
O=C(NC1CCCCC1)N1CCc2ccccc2C1	none
CC(OC(=O)c1ccc2c(c1)S(=O)(=O)c1ccccc1C2=O)C(N)=O (centres undefined)	G9a inh 45µM
COc1ccc2nc3oc(C(=O)Nc4cccc(C(F)(F)F)c4)cc3cc2c1	none (no result: Sfp PPTase inh)
COc1ccccc1N1C(=O)CC(Sc2nccc(C)n2)C1=O (centres undefined)	none
COc1ccccc1NS(=O)(=O)c1cc(NC(=O)C(C)C)ccc1N1CCCCC1	HP1b binding inh inconclusive, Sfp PPTase inh 40µM, JMJD2A Tudor inh inconclusive, G9a inh 8.9µM (no result: BAZ2B inh)
O=C(NCCN1CCOCC1)c1ccc2c(c1)N(Cc1c(F)cccc1Cl)C(=O)c1ccccc1S2	G9a inh inconclusive
CN(C)S(=O)(=O)N1CCc2ccc(NC(=O)C3CCCO3)cc2C1 (centres undefined)	G9a inh inconclusive
